Laboratory results reported in PubChem BioAssay (NCI).
Compounds without any hit were thinned out: in the full panel of roughly 79,000, 15% have a hit. Values without a mark were called inactive. The source made the active and inactive calls. Rule as the data show it: active = growth inhibition above about 70%; inactive = the rest.

Test: NCI Yeast Anticancer Drug Screen. Data for the rad50EPP+ strain (AID 151);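 also: 0% = growth of vehicle-treated control cultures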
Settings: S. cerevisiae rad50 mutant strain, stronger effect = higher value
Experimental: Growth inhibition of yeast strains with defined genetic alterations is measured as a screen for potential anti-cancer activity. Selected strains with alterations in DNA damage repair or cell cycle control were exposed to compounds and growth inhibition was measured relative to vehicle treated controls. The strain used in this assay is rad50EPP+

Row | SMILES | growth inhibition (at 1.2 µM) | growth inhibition (at 3.7 µM) | growth inhibition (at 11.0 µM) | growth inhibition (at 33.0 µM) | growth inhibition (at 100.0 µM)
1 | COC(=O)/C=C(/C(=O)OC)C(Cl)(Cl)Cl | 4% | -9% | 24% | 61% | 84% (active)
2 | Cc1c(-c2ccccn2)ccc2ccccc12 | -3% | 0% | 10% | 43% | 71% (active)
3 | O=C(/C=C\c1cccc(C(F)(F)F)c1)c1ccccc1 | 1% | 0% | 3% | 4% | 9%
4 | CCCC(O)C1CC(C(C)C)CCC1C (stereo not given) | -3% | -2% | 7% | 47% | 98% (active)
5 | COc1cc(/C=C2\CCC/C(=C\c3ccc(O)c(OC)c3)C2=O)ccc1O | 0% | -2% | 24% | 22% | 15%
6 | CC1=CC(=C(c2ccc(N)cc2)c2ccc(N)cc2)C=CC1=N | 15% | 22% | 20% | 29% | 51%
7 | Cc1cc(N(CCOS(C)(=O)=O)CCOS(C)(=O)=O)ccc1C=Nc1ccc(-c2csc(-c3ccccc3)n2)c(Cl)c1 | 3% | -1% | 13% | 62% | 85% (active)
8 | O=C(NNc1ccccc1)C(O)C(O)C(O)C(O)C(O)CO (stereo not given) | 9% | 29% | 43% | 64% | 86% (active)
